# Source: PubChem
# Shown is part of a subset that was picked to be rich in hits.
# Tgondii IFNg: blocks Toxoplasma gondii growth in the presence of IFN-gamma; Toxoplasma gondii growth in IFN-gamma-treated host cells; active compounds read low; 3.8% of 69,000 active; activity change, negative = inhibition, % (no concentration beside the values); in the data active = activity change below about -70%, passing the limit was not always enough;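 note: host cells are HeLa cells infected with Toxoplasma gondii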
# Starred values were filed as active, the others as inactive; i = inactive; ! = not confirmed by another sample.
SMILES,Tgondii IFNg
CC1CCc2cc(F)ccc2N1C(=O)c1cc2cccnc2n(Cc2ccccc2F)c1=O (centres undefined),-28
Cc1oc(-c2ccc(C(=O)NC3CCCCCC3)cc2)nc1CN1CCc2ccccc21,-93*
c1ccc(-c2[nH]ncc2-c2ccnc3ccccc23)nc1,-80*!
CC(C)CN1CC[C@H]2[C@@H]1CCN2S(=O)(=O)c1cccs1,-4
Cc1ccc2c(c1C)-n1cccc1C1(CCN(S(=O)(=O)c3cccc(Cl)c3)CC1)N2,23
CC(=O)NCc1csc(C2CCCN(C(=O)c3cc(F)ccc3F)C2)n1 (centres undefined),-23
CCOc1cccc(C2c3[nH]c4ccccc4c3CCN2C(=O)c2cc3ccccc3[nH]2)c1 (centres undefined),i
CC(C)(C)NC(=S)N/N=C1/CCCc2occc21,-95*
Cc1cnc(CNC(=O)c2c(=O)c3ccc(N4CCCN(C)CC4)nc3n3c2sc2ccccc23)cn1,-81*
COc1ccc(NC(=O)NCC(c2cccnc2)c2cn(C)c3ccccc23)c(OC)c1 (centres undefined),i
COC(=O)C1=C(C)NC(C)=C(C(=O)OC/C=C/c2ccccc2)C1c1cccc([N+](=O)[O-])c1 (centres undefined),-2
C=CCOCc1cncc2c1CCN(C(=O)c1ccncc1)C2,-14
CC(=O)N1CCO[C@H]2CCN(C(=O)c3csc(C)n3)C[C@H]21,-30
CC(=O)NCc1cccc(-c2ccc(O)cc2)c1,-4
CCC(=O)Nc1ccc2c(c1)CCC(=O)N2CC(C)C,13
O=C(Cc1cccs1)N1CCc2c([nH]c3ccccc23)C1c1ccc(F)cc1 (centres undefined),-17
Cc1ccc2nc(COCC(=O)Nc3ncc(Cc4ccccc4)s3)[nH]c2c1,12
CC(c1ccccn1)N(C)Cc1nc2ccccc2n1C(C)C (centres undefined),-20
O=C1CCN(c2ccccc2C(=O)Nc2cnc3n2CCCC3)C(=O)N1,-4
O/N=C/c1ccc(-c2ccc(O)c(F)c2)c(Cl)c1O,-87*
CCc1cn[nH]c1C1CCCN(C(=O)c2cccnc2NC)C1 (centres undefined),7
Cn1c(=O)oc2cc(NC(=O)CC3CCN(C4CCCCC4)CC3)ccc21,-38
O=C(c1ncoc1-c1ccccc1)N1CCOC(c2ccc(Cl)cc2)C1 (centres undefined),-40
Cc1nn(C)c(C)c1CCNC(=O)C1CCN(c2ccc(C(F)(F)F)cn2)CC1,5
COc1ccc(-c2nc3c(s2)CN(C(=O)Nc2cc(C)ccc2C)CC3)cc1,78
SMILES,Tgondii IFNg
COc1cccc(C(=O)N2CCc3c([nH]c4ccccc34)C2c2ccc(SC)cc2)c1 (centres undefined),-63
CN(Cc1ccccc1)C1(C(=O)NCCN2CCNC2=O)Cc2ccccc2C1,-1
COc1cccc(C(=O)Nc2ccc(-c3nc(Cn4cc(C)cn4)c(C)o3)cc2)c1,-93*
CC(=O)Oc1ccc2c(c1)CCC1C2=CCC2(C)C(OC(C)=O)CCC12 (centres undefined),-92*
COc1ccc(S(=O)(=O)N2CCC3(CC2)Nc2cc(C)ccc2-n2cccc23)cc1OC,44
CCOC(=O)c1cc(C2CC2)nc2c1c(=O)n(Cc1nc(-c3ccc(Cl)cc3)oc1C)c(=O)n2C,-59
O=C1CCc2cc(S(=O)(=O)N3CCCc4ccccc43)cc3c2N1CCC3,1
Cc1ccc(-c2noc(-c3nnn(Cc4nc(-c5cccc(C)c5)oc4C)c3C)n2)cc1,1
CCOc1ccc(Nc2nc3ccccc3c(=O)s2)cc1,-3
Cc1oc(-c2ccc(C(=O)N3CCC(C)CC3)cc2)nc1CN1CCc2ccccc21,94
COc1ccc(-c2noc(-c3c(O)c4ccccc4[nH]c3=O)n2)cc1F,86
Cc1cn(C2CC(O)C(CO)O2)c(=O)[nH]c1=O (centres undefined),-7
CCc1cccc(NC(=O)c2nc(Nc3ccccc3)c3ccccc3n2)c1,-72*
COCc1ccc(C(=O)NC2CCCc3c2cnn3C)o1 (centres undefined),-10
Cc1nc(-c2ccc(Cl)cc2)sc1CCNS(=O)(=O)c1ccccc1F,-72*
COc1ccccc1-c1nc(C)c(-c2ccc(SCc3cc(C)ccc3C)nn2)s1,0
Cc1ncc(CO)c(CO)c1O,6
COc1ccc(C(=O)N2C[C@H](OCC3CC3)[C@@H]3OCCC[C@@H]32)cc1,12
COCCN1C(=O)CCc2cc(NC(=O)c3cncc(Br)c3)ccc21,1
COc1cccc(CN2CCC3(CCN(S(=O)(=O)C4CC4)C3)C2=O)c1 (centres undefined),-11
CCCn1cc(C(=O)Nc2cc(C(N)=O)ccc2N2CCCCC2C)c(C)n1 (centres undefined),-19
COc1ccc(S(=O)(=O)N2CCCc3ccccc32)cc1,-113*
c1ccc(-c2ncn(CCc3csc(-c4ncccn4)n3)c2C2CC2)cc1,9
Cc1ccc(-c2nnc(-c3nc(NCCC4=CCCCC4)c4ccccc4n3)o2)cc1,i
C[C@H]1CN([C@@H](C)CO)S(=O)(=O)c2ccc(Br)cc2O[C@H]1CN(C)C(=O)Nc1ccccc1F,97
Cc1csc2ncnc(-c3cccc4[nH]ccc34)c12,-74*
